Assay results from PubChem BioAssay (NCI).
The panel holds about 79,000 compounds, 15% with a hit somewhere; the sample as a whole holds those more often. Values without a mark were called inactive. The source made the active and inactive calls. No stated cut-off is given here; in the data, active means growth inhibition above about 70%; inactive means the rest.

Key:
[1] = NCI Yeast Anticancer Drug Screen. Data for the rad50 strain (AID 155);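 further: 0% = growth of vehicle-only cultures of the same strain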; conditions: S. cerevisiae rad50 strain growth inhibition; at 50.0 µM; active compounds read high
Method in brief: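 Readout: growth inhibition relative to vehicle-treated cultures. Compound exposure was carried out in a genetically defined yeast strain deficient in DNA damage repair.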

[2] = NCI Yeast Anticancer Drug Screen. Data for the mec2-1 strain (AID 157); conditions: S. cerevisiae mec2-1 strain, at 50.0 µM, active compounds read high
Method in brief: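 mec2-1 yeast strain, carrying an alteration in DNA damage repair or cell cycle control, was exposed to compounds; growth inhibition was measured relative to vehicle-treated controls.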

[3] = NCI Yeast Anticancer Drug Screen. Data for the sgs1 mgt1 strain (AID 161);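 further: 0% = growth of cultures given vehicle only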; conditions: S. cerevisiae sgs1 mgt1 strain, at 50.0 µM, active compounds read high
Method in brief: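 Growth of a repair-deficient yeast mutant was monitored after compound treatment and expressed as inhibition relative to vehicle-treated cultures.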

[4] = NCI Yeast Anticancer Drug Screen. Data for the cln2 rad14 strain (AID 165);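 further: 0% = growth equal to vehicle treated cultures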; conditions: S. cerevisiae cln2 rad14 strain, at 50.0 µM, active compounds read high
Method in brief: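 Yeast carrying cln2 and rad14 alterations (cell cycle control and DNA damage repair) were exposed to compounds. Growth inhibition was measured against vehicle-treated controls.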

[5] = NCI Yeast Anticancer Drug Screen. Data for the bub3 strain (AID 167); conditions: S. cerevisiae bub3 mutant strain, at 50.0 µM, active compounds read high
Method in brief: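 Readout: yeast growth inhibition, expressed relative to vehicle-only wells. The test organism is a mutant strain from a panel with lesions in DNA repair or checkpoint genes.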

[6] = NCI Yeast Anticancer Drug Screen. Data for the mlh1 rad18 strain (AID 175); conditions: S. cerevisiae mlh1 rad18 strain growth inhibition; at 50.0 µM; active compounds read high
Method in brief: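 Growth inhibition of the yeast strain was measured after compound exposure and expressed relative to vehicle-treated controls. The strain carries defined defects in DNA damage repair.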

O=C1NC(=S)N/C1=C/c1ccccc1O
growth inhibition [1]: 12.3%
growth inhibition [2]: 6.65%
growth inhibition [3]: -27.6%
growth inhibition [4]: -14.8%
growth inhibition [5]: -27.7%
growth inhibition [6]: -42.4%

O=P(O)(O)CCc1ccccc1
growth inhibition [1]: -3.85%
growth inhibition [2]: 1.5%
growth inhibition [3]: -5.2%
growth inhibition [4]: -15.8%
growth inhibition [5]: -2.7%
growth inhibition [6]: 7.7%

Nc1ccccc1Nc1ccccc1C(=O)[O-].Nc1ccccc1Nc1ccccc1C(=O)[O-].[Cu+2]
growth inhibition [1]: -3.5%
growth inhibition [2]: 7.8%
growth inhibition [3]: -19.5%
growth inhibition [4]: -3.3%
growth inhibition [5]: -11.8%
growth inhibition [6]: 7.75%

c1ccc(-c2csc3[nH]c4ccccc4[n+]23)cc1
growth inhibition [1]: 19.4%
growth inhibition [2]: 5.6%
growth inhibition [3]: 8.35%
growth inhibition [4]: 5.7%
growth inhibition [5]: 5.25%
growth inhibition [6]: 6.35%

CO[C@H]1C[C@H](O[C@H]2CC[C@]3(C=O)[C@H]4CC[C@]5(C)[C@@H](C6=CC(=O)OC6)CC[C@]5(O)[C@@H]4CC[C@]3(O)C2)O[C@H](C)[C@H]1O
growth inhibition [1]: 33.4%
growth inhibition [2]: -11.3%
growth inhibition [3]: 8.6%
growth inhibition [4]: 0.55%
growth inhibition [5]: -6.45%
growth inhibition [6]: 32.3%

CC(Br)[N+](=O)[O-] (stereo not drawn)
growth inhibition [1]: 28.8%
growth inhibition [2]: 4.9%
growth inhibition [3]: 5.4%
growth inhibition [4]: 13.8%
growth inhibition [5]: -8.7%
growth inhibition [6]: 5.35%

CCOP(=O)(O)C1CCCC(C)[N-]1.CCOP(=O)(O)C1CCCC(C)[N-]1.[Cu+2] (stereo not drawn)
growth inhibition [1]: 49.4%
growth inhibition [2]: 33.6%
growth inhibition [3]: 31.7%
growth inhibition [4]: 45.2%
growth inhibition [5]: 2.9%
growth inhibition [6]: 26.6%

CC(NC(=O)c1c(O)[nH]c(=S)[nH]c1=O)c1ccc([N+](=O)[O-])cc1 (stereo not drawn)
growth inhibition [1]: 17.9%
growth inhibition [2]: 13.8%
growth inhibition [3]: 35.8%
growth inhibition [4]: 19.4%
growth inhibition [5]: 12.1%
growth inhibition [6]: 14.6%

CCCCNC(=O)CCl
growth inhibition [1]: 13.4%
growth inhibition [2]: 13.7%
growth inhibition [3]: 9.15%
growth inhibition [4]: -0.4%
growth inhibition [5]: 9.3%
growth inhibition [6]: 13.8%

CCCOC(=O)CCl
growth inhibition [1]: 15.4%
growth inhibition [2]: 15.2%
growth inhibition [3]: 30.1%
growth inhibition [4]: 5.25%
growth inhibition [5]: 5.15%
growth inhibition [6]: 20.3%

CC(C)=CC1C(C(=O)OCc2cc3c(cc2Cl)OCO3)C1(C)C (stereo not drawn)
growth inhibition [1]: 8.65%
growth inhibition [2]: 12.1%
growth inhibition [3]: -15.2%
growth inhibition [4]: -48.9%
growth inhibition [5]: 14.9%
growth inhibition [6]: -3.9%

COc1cc2c(cc1OC)CC[N+](C)=C2
growth inhibition [1]: 5.65%
growth inhibition [2]: -6.5%
growth inhibition [3]: 13.8%
growth inhibition [4]: -2.45%
growth inhibition [5]: -2.4%
growth inhibition [6]: 2.65%

N#CCCO
growth inhibition [1]: -7.35%
growth inhibition [2]: 5.05%
growth inhibition [3]: 0.55%
growth inhibition [4]: -6.9%
growth inhibition [5]: -3.7%
growth inhibition [6]: -6.2%

COC(=O)C1(O)c2ccccc2N=C2C1CCN2C (stereo not drawn)
growth inhibition [1]: 15.1%
growth inhibition [2]: -11.4%
growth inhibition [3]: -8.85%
growth inhibition [4]: 6.4%
growth inhibition [5]: 6.3%
growth inhibition [6]: 16.9%

CC12CC/C(=N/NC(=O)Cc3c[nH]c4ccccc34)C=C1CCC1C2CCC2(C)C(OC(=O)c3ccccc3)CCC12 (stereo not drawn)
growth inhibition [1]: 35.8%
growth inhibition [2]: 28.6%
growth inhibition [3]: 24.1%
growth inhibition [4]: 0.65%
growth inhibition [5]: 3.3%
growth inhibition [6]: 34.8%

CC#CC(O)(C(=O)OC)c1ccccc1 (stereo not drawn)
growth inhibition [1]: -7.35%
growth inhibition [2]: 12.6%
growth inhibition [3]: -20.8%
growth inhibition [4]: -23.6%
growth inhibition [5]: -5.1%
growth inhibition [6]: -1.9%

Cc1ccc(Cl)c2c1CC(=[N+]=[N-])C2=O
growth inhibition [1]: 10.2%
growth inhibition [2]: 5.2%
growth inhibition [3]: 8.7%
growth inhibition [4]: -0.45%
growth inhibition [5]: 10.5%
growth inhibition [6]: 7.15%

O=[N+]([O-])C1(Cl)CCC(Cl)([N+](=O)[O-])CC1 (stereo not drawn)
growth inhibition [1]: 5.85%
growth inhibition [2]: -6.2%
growth inhibition [3]: -2.1%
growth inhibition [4]: -23.4%
growth inhibition [5]: -14.6%
growth inhibition [6]: -18.3%

C1NCC2CNCC1O2
growth inhibition [1]: 3.2%
growth inhibition [2]: -12.4%
growth inhibition [3]: -7.95%
growth inhibition [4]: 6.35%
growth inhibition [5]: 7.9%
growth inhibition [6]: -3.15%

CCOP(=S)(OCC)Oc1ccc2c(c1)OC(=O)C1(Cl)C2(C)C2(Cl)C(=O)Oc3cc(OP(=S)(OCC)OCC)ccc3C12C (stereo not drawn)
growth inhibition [1]: 10.2%
growth inhibition [2]: 4.75%
growth inhibition [3]: 3.45%
growth inhibition [4]: 15.1%
growth inhibition [5]: 2.05%
growth inhibition [6]: 1.45%

CCOC(=O)/C=C1/C=C(C)CC(C)(C)C1 (tested in a mixture with another compound)
growth inhibition [1]: -0.3%
growth inhibition [2]: -58.7%
growth inhibition [3]: -9.1%
growth inhibition [4]: -40.5%
growth inhibition [5]: 19%
growth inhibition [6]: 1.7%

c1ccc(CCN2CCCCC2)nc1
growth inhibition [1]: 2.55%
growth inhibition [2]: -1.8%
growth inhibition [3]: -0.15%
growth inhibition [4]: -1.1%
growth inhibition [5]: 13.3%
growth inhibition [6]: -0.85%

C/C(CCl)=N\NC1=NC2(CCCCC2)P(=O)(NNc2ncccn2)S1 (stereo not drawn)
growth inhibition [1]: 3.7%
growth inhibition [2]: 12%
growth inhibition [3]: 19.9%
growth inhibition [4]: -0.5%
growth inhibition [5]: 6.3%
growth inhibition [6]: 15.2%

O=P1(N(CCCl)CCCl)NCCCO1 (stereo not drawn)
growth inhibition [1]: -8.1%
growth inhibition [2]: -32.2%
growth inhibition [3]: -6.1%
growth inhibition [4]: 4.8%
growth inhibition [5]: -15.2%
growth inhibition [6]: -7.05%

CCOC(=O)/C(=C\c1ccc(Cl)cc1)[Se]c1ccccc1
growth inhibition [1]: 56.9%
growth inhibition [2]: 5.7%
growth inhibition [3]: 28.9%
growth inhibition [4]: 20.6%
growth inhibition [5]: 11.3%
growth inhibition [6]: 43%

CC(C)[C@@H]1ON1C(C)c1ccccc1 (stereo partly drawn)
growth inhibition [1]: 21.3%
growth inhibition [2]: -10.1%
growth inhibition [3]: 25.8%
growth inhibition [4]: 11.6%
growth inhibition [5]: 27.4%
growth inhibition [6]: 16%

O=[N+]([O-])c1ccc(SSC(Cl)(Cl)Cl)cc1
growth inhibition [1]: 33%
growth inhibition [2]: 94.2% (active)
growth inhibition [3]: 93.5% (active)
growth inhibition [4]: 13.4%
growth inhibition [5]: 78.5% (active)
growth inhibition [6]: 84.4% (active)

O=S(=O)(F)c1ccccc1
growth inhibition [1]: 35.8%
growth inhibition [2]: -0.6%
growth inhibition [3]: -11.4%
growth inhibition [4]: -59.8%
growth inhibition [5]: 2.1%
growth inhibition [6]: 6.85%

CC(C)CCCC(C)C1CCC2C3CC=C4CC([Se][As](C)C)CCC4(C)C3CCC12C (stereo not drawn)
growth inhibition [1]: 11.1%
growth inhibition [2]: -0.1%
growth inhibition [3]: 8.55%
growth inhibition [4]: 14.7%
growth inhibition [5]: 0.6%
growth inhibition [6]: -7.4%

CN(c1ccccc1)c1nc(=[N+]2CCCC2)ss1
growth inhibition [1]: 11.6%
growth inhibition [2]: -1.3%
growth inhibition [3]: -11.8%
growth inhibition [4]: 0.9%
growth inhibition [5]: 7.75%
growth inhibition [6]: 24.6%

C[N+](C)([O-])CCNC(=O)c1cc(N(CCCl)CCCl)c([N+](=O)[O-])cc1[N+](=O)[O-]
growth inhibition [1]: -7.55%
growth inhibition [2]: -35%
growth inhibition [3]: -3.9%
growth inhibition [4]: -63.5%
growth inhibition [5]: -4.95%
growth inhibition [6]: -11.8%

O=P(N1CCCCCC1)(N1CC1)N1CC1
growth inhibition [1]: -2.15%
growth inhibition [2]: 11%
growth inhibition [3]: -11.4%
growth inhibition [4]: 3.95%
growth inhibition [5]: -3.25%
growth inhibition [6]: 6.35%

OC(c1ccc2ccccc2n1)C1CCCCN1 (stereo not drawn)
growth inhibition [1]: 14.2%
growth inhibition [2]: -6.45%
growth inhibition [3]: 7.05%
growth inhibition [4]: -8.15%
growth inhibition [5]: -1.7%
growth inhibition [6]: 11.1%

CCOP(=O)(OCC)Oc1ccc(SC)cc1
growth inhibition [1]: -7.85%
growth inhibition [2]: -14.3%
growth inhibition [3]: -9.65%
growth inhibition [4]: -14.9%
growth inhibition [5]: 12.9%
growth inhibition [6]: -14.8%

CCCC/C=C/C=C/C=C/CCCCCCCC(=O)OCC(COC(=O)CCCCCCC/C=C/C1C=CC(CCCC)C(C(=O)O)C1C(=O)O)OC(=O)CCCCCCC/C=C/C=C/C=C/CCCC (stereo not drawn) (tested in a mixture with another compound)
growth inhibition [1]: -10.8%
growth inhibition [2]: -20.1%
growth inhibition [3]: 4.55%
growth inhibition [4]: -3.85%
growth inhibition [5]: 7.6%
growth inhibition [6]: -0.45%

COc1ccc2c(c1OC(C)=O)-c1cc(OC(C)=O)cc3c1C(C2)N(C(=O)CN(CCCl)CCCl)CC3 (stereo not drawn)
growth inhibition [1]: -6.4%
growth inhibition [2]: -6%
growth inhibition [3]: -1.95%
growth inhibition [4]: -13%
growth inhibition [5]: -0.05%
growth inhibition [6]: -6.6%

COP(=O)(Oc1ccccc1)Oc1ccccc1
growth inhibition [1]: 17.6%
growth inhibition [2]: -17.5%
growth inhibition [3]: 23.9%
growth inhibition [4]: 13.1%
growth inhibition [5]: 25.9%
growth inhibition [6]: 18.5%

Cc1ccc2c3c(c(=O)oc2c1)[C@H](C)C[C@@](C)(CO)O3
growth inhibition [1]: -8.35%
growth inhibition [2]: 1.9%
growth inhibition [3]: 9.8%
growth inhibition [4]: -5.4%
growth inhibition [5]: 3.7%
growth inhibition [6]: -7.35%
